# How the values were obtained:
# Assay in all cases: DAPPL (digital affinity profiling via proximity ligation, sequencing); 10 mM Tris-HCl pH 7.5, 50 mM NaCl, 1 mM DTT, 4% glycerol, room temperature, 30 min; GST-TFs on glutathione beads, 16-mer random dsDNA library, 0.1% formaldehyde crosslink after washing; high values mean tight binding
# FLI1 = target: T1, FLI1 (Homo sapiens, UniProt Q01543 1-452); conditions: protein: recombinant; tags: N-terminal GST; dsDNA, one strand shown
# T1 sequence: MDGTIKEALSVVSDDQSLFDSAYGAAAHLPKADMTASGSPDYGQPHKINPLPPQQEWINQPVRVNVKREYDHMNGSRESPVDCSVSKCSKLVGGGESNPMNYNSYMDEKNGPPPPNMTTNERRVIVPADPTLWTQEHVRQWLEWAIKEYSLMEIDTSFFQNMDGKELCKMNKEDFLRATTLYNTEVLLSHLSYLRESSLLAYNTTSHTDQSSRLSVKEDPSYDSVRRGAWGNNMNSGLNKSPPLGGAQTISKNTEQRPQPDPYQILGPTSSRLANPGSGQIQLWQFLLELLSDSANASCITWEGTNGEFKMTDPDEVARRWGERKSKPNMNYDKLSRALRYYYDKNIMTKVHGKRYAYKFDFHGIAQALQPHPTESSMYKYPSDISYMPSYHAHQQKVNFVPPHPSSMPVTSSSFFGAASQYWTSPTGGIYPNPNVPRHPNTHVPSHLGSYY
# Method in brief: (§1)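 Each value of binding signal is a hexamer's read frequency for a factor divided by the same hexamer's frequency in the tag-only sample. Barcoded, bead-captured GST fusions of human transcription factors made in yeast were pooled with that sample and incubated with 200 nmole of a random double-stranded 16-mer DNA library in Tris/NaCl/DTT/glycerol buffer at room temperature for 30 min. Washing, 0.1% formaldehyde crosslinking, proximity ligation, PCR and Illumina NextSeq500 sequencing followed.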
# ELK1 = target: T2, ELK1 (Homo sapiens, UniProt P19419 1-428); conditions: protein: recombinant; tags: N-terminal GST; dsDNA, one strand shown
# T2 sequence: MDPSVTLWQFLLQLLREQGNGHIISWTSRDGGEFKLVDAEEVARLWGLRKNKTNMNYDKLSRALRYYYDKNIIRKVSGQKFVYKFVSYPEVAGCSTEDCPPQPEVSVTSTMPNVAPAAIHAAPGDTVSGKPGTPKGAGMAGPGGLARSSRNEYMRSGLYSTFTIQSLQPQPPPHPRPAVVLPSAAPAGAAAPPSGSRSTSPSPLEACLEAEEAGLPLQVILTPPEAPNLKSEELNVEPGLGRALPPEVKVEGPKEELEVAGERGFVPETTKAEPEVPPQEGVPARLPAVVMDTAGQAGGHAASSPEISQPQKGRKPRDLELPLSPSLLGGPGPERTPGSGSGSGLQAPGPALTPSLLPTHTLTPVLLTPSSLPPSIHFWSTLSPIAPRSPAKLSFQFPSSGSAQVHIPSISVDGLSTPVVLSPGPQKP
# Method in brief: as §1
# GABPA = target: T3, GABPA (Homo sapiens, UniProt Q06546 1-454); conditions: protein: recombinant; tags: N-terminal GST; dsDNA, one strand shown
# T3 sequence: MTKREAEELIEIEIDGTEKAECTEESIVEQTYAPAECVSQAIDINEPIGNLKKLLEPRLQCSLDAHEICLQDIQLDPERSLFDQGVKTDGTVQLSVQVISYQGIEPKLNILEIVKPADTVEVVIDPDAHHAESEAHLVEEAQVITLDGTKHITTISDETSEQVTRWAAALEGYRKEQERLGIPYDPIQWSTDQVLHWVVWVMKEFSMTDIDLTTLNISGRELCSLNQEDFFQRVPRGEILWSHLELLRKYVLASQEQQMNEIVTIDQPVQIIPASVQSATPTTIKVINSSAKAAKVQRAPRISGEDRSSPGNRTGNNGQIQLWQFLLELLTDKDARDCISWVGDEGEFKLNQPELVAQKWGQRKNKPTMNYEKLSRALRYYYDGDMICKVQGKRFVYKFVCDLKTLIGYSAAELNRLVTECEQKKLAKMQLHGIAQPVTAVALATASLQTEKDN
# Method in brief: as §1
# ERG = target: T4, ERG (Homo sapiens, UniProt P11308 1-479); conditions: protein: recombinant; tags: N-terminal GST; dsDNA, one strand shown
# T4 sequence: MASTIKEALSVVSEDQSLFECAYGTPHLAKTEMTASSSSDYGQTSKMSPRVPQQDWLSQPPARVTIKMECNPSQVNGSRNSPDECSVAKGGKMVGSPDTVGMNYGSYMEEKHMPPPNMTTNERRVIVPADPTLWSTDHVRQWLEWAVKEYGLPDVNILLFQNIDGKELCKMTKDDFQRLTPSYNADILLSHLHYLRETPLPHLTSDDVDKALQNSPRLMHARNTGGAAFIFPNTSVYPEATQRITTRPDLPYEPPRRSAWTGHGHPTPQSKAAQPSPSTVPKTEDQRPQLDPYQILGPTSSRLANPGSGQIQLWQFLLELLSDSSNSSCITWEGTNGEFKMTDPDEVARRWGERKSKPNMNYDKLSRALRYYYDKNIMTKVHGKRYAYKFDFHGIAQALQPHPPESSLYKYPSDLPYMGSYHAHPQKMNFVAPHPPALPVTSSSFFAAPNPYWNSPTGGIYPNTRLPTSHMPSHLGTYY
# Method in brief: as §1
# ELF1 = ELF1 (Homo sapiens, UniProt P32519 1-619); conditions: protein: recombinant; tags: N-terminal GST; dsDNA, one strand shown
# Method in brief: as §1
# EHF = target: T5, EHF (Homo sapiens, UniProt Q9NZC4 1-300); conditions: protein: recombinant; tags: N-terminal GST; dsDNA, one strand shown
# T5 sequence: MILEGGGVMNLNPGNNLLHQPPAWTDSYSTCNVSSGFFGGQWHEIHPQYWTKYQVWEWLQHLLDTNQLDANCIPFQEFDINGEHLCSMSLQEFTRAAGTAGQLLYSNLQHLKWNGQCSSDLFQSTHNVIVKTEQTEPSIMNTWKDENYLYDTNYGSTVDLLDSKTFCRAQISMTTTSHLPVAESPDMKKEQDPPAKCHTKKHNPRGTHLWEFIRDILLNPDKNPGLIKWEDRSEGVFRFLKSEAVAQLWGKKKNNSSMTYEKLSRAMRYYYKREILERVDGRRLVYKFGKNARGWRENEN
# Method in brief: as §1
# SPI1 = SPI1 (Homo sapiens, UniProt P17947 1-270); conditions: protein: recombinant; tags: N-terminal GST; dsDNA, one strand shown
# Method in brief: as §1
# SPIB = SPIB (Homo sapiens, UniProt Q01892 1-262); conditions: protein: recombinant; tags: N-terminal GST; dsDNA, one strand shown
# Method in brief: as §1
# ELK3 = target: T6, ELK3 (Homo sapiens, UniProt P41970 1-407); conditions: protein: recombinant; tags: N-terminal GST; dsDNA, one strand shown
# T6 sequence: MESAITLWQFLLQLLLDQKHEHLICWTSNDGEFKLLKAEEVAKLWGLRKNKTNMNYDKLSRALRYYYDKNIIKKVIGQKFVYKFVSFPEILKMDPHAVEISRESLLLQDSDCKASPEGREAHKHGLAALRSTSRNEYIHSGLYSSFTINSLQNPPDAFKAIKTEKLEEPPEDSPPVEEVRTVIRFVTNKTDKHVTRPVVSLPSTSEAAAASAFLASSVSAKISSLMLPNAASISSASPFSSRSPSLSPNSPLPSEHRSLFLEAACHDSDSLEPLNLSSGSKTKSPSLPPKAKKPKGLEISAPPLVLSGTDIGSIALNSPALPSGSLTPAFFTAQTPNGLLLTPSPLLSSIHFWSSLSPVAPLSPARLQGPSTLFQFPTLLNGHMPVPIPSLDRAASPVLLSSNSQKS
# Method in brief: as §1
# FEV = target: T7, FEV (Homo sapiens, UniProt Q99581 1-238); conditions: protein: recombinant; tags: N-terminal GST; dsDNA, one strand shown
# T7 sequence: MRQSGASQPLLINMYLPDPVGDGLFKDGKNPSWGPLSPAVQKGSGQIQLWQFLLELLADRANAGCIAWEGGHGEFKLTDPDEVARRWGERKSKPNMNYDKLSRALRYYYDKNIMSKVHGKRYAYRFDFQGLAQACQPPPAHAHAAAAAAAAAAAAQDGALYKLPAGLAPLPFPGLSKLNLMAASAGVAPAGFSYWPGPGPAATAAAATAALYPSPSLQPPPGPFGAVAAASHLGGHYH
# Method in brief: as §1
# ETV5 = ETV5 (Homo sapiens, UniProt P41161 1-510); conditions: protein: recombinant; tags: N-terminal GST; dsDNA, one strand shown
# Method in brief: as §1
# HSF1 = HSF1 (Homo sapiens, UniProt Q00613 1-529); conditions: protein: recombinant; tags: N-terminal GST; chain copies: 3; dsDNA, one strand shown
# Method in brief: as §1
# SPIC = target: T8, SPIC (Homo sapiens, UniProt Q8N5J4 1-248); conditions: protein: recombinant; tags: N-terminal GST; dsDNA, one strand shown
# T8 sequence: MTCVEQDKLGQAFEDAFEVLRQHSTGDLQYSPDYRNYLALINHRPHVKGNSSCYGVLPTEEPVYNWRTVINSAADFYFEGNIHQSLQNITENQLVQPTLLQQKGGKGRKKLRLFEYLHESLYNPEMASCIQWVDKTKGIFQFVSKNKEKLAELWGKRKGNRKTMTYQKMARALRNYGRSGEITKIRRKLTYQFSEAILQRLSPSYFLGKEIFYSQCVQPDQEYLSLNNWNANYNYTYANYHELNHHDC
# Method in brief: as §1
# ELF4 = ELF4 (Homo sapiens, UniProt Q99607 1-663); conditions: protein: recombinant; tags: N-terminal GST; dsDNA, one strand shown
# Method in brief: as §1
# ELK4 = target: T9, ELK4 (Homo sapiens, UniProt P28324-2 1-405); conditions: protein: recombinant; tags: N-terminal GST; dsDNA, one strand shown
# T9 sequence: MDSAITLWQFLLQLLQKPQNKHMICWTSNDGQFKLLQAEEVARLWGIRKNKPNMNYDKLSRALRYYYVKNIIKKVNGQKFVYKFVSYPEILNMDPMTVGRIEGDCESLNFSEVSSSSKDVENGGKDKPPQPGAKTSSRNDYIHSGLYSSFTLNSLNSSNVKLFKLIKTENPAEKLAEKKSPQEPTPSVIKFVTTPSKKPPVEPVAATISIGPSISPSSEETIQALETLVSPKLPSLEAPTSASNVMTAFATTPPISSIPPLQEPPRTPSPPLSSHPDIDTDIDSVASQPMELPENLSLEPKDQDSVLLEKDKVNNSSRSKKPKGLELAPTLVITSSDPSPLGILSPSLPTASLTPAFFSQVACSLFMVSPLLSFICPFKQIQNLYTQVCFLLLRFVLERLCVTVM
# Method in brief: as §1
# ETV2 = target: T10, ETV2 (Homo sapiens, UniProt O00321 1-342); conditions: protein: recombinant; tags: N-terminal GST; dsDNA, one strand shown
# T10 sequence: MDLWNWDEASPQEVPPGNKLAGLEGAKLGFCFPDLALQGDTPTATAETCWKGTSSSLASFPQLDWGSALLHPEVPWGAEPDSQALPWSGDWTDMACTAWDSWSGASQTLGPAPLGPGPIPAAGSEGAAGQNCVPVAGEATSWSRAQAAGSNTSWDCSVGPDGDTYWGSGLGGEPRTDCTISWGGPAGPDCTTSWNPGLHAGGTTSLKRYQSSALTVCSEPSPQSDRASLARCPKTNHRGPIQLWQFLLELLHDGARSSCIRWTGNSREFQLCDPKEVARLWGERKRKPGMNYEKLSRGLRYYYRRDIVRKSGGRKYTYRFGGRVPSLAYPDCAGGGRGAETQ
# Method in brief: as §1
# ELF3 = target: T11, ELF3 (Homo sapiens, UniProt P78545 1-371); conditions: protein: recombinant; tags: N-terminal GST; dsDNA, one strand shown
# T11 sequence: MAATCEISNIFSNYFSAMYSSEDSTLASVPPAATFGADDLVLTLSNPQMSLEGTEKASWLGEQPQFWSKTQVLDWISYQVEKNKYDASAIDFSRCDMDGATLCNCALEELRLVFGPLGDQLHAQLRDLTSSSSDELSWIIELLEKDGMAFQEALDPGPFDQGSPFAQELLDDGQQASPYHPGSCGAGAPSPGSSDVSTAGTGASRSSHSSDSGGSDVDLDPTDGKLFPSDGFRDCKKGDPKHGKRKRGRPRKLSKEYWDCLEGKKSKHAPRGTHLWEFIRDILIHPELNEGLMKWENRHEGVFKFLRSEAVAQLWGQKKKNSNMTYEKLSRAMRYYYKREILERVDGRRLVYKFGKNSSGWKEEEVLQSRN
# Method in brief: as §1
# CRX = CRX (Homo sapiens, UniProt O43186 1-299); conditions: protein: recombinant; tags: N-terminal GST; dsDNA, one strand shown
# Method in brief: as §1
# ETV1 = ETV1 (Homo sapiens, UniProt P50549 1-477); conditions: protein: recombinant; tags: N-terminal GST; dsDNA, one strand shown
# Method in brief: as §1
# Chain of ETV1 (P50549 whole entry): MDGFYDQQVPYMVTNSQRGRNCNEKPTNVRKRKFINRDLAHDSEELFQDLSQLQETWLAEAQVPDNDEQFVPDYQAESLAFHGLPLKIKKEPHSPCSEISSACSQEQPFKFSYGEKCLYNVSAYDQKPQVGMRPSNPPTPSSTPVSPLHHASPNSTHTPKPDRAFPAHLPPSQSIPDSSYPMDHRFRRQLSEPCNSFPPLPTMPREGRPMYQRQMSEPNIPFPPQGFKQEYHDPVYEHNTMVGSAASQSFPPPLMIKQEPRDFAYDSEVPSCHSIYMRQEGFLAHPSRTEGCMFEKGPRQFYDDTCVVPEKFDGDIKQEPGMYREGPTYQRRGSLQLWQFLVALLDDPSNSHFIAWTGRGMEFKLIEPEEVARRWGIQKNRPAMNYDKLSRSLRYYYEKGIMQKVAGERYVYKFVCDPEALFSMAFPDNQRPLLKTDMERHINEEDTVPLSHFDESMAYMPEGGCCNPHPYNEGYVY
# Chain of ELF4 (Q99607 whole entry): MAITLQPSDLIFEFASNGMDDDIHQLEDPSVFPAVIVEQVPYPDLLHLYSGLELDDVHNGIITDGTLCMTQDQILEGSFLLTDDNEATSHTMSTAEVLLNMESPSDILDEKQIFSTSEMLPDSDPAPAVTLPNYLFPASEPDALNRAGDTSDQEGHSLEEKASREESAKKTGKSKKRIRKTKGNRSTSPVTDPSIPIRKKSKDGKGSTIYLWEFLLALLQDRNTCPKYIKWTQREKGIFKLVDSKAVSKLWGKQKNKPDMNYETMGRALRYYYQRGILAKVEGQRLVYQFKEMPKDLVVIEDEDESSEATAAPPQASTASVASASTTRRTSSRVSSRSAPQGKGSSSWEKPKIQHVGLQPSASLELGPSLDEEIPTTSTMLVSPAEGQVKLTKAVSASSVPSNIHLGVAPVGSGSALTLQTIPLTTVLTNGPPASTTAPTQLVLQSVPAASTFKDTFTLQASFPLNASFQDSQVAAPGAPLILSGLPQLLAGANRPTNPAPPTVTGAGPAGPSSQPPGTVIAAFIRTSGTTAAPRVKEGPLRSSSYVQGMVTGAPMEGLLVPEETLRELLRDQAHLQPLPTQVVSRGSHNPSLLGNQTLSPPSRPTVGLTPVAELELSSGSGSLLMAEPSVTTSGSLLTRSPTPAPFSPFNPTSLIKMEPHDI
# Chain of CRX (O43186 whole entry): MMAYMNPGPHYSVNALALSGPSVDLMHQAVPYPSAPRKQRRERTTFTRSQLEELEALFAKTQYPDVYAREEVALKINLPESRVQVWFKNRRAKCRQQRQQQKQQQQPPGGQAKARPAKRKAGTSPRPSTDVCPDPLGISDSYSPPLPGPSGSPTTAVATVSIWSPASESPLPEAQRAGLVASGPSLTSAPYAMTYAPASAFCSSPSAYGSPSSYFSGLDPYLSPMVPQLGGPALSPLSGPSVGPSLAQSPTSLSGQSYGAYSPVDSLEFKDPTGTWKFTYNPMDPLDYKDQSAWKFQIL
# Chain of SPIB (Q01892 whole entry): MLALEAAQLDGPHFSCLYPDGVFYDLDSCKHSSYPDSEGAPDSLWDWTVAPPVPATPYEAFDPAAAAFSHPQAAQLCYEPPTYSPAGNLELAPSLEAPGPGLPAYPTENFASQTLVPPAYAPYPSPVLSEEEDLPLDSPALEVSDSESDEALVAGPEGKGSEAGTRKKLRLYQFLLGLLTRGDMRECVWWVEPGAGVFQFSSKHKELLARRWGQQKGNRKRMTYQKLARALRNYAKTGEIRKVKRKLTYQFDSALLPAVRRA
# Chain of ELF1 (P32519 whole entry): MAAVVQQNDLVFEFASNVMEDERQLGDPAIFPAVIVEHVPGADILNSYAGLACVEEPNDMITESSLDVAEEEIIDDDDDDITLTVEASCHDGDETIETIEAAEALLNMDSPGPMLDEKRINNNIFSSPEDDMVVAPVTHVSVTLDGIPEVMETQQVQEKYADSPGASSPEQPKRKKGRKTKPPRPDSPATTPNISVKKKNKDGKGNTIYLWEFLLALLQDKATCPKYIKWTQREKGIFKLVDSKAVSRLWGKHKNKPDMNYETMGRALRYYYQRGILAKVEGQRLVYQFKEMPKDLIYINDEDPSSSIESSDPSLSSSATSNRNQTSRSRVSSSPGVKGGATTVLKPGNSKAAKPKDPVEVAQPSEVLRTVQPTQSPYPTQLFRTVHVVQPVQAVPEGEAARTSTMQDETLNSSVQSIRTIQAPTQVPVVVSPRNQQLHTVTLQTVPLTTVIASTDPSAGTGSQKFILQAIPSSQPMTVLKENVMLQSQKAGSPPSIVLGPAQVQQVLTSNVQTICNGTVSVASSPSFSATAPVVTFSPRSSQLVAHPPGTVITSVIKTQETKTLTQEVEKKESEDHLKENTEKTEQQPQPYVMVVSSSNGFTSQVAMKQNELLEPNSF
# Chain of ETV5 (P41161 whole entry): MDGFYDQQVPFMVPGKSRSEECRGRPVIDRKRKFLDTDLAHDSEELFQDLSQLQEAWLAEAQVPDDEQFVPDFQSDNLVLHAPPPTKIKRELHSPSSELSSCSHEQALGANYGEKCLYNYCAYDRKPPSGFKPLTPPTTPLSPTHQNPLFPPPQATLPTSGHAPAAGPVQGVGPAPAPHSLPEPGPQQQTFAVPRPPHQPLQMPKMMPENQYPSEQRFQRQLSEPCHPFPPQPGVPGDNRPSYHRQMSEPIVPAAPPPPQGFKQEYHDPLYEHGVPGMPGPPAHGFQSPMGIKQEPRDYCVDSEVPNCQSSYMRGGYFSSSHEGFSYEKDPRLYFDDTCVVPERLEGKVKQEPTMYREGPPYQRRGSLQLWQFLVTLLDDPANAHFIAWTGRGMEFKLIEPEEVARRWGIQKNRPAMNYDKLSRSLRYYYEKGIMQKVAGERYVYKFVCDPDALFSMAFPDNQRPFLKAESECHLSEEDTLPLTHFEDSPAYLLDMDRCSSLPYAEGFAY
# Chain of HSF1 (Q00613 whole entry): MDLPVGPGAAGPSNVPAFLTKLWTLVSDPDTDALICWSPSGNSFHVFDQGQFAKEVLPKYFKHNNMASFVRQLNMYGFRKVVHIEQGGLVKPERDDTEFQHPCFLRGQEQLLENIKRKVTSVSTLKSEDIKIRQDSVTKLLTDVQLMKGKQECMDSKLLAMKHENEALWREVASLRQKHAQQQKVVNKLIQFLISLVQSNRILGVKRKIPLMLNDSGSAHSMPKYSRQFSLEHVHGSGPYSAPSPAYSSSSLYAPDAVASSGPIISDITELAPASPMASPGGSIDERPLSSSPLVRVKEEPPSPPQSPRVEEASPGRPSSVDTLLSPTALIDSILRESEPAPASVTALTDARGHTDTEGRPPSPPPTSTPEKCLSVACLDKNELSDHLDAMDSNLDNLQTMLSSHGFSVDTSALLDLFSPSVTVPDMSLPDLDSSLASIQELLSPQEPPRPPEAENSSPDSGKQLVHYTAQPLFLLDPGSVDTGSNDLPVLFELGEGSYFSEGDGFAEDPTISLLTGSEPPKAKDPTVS
sequence,measurement,setting,value
GTTCTG,binding signal,FLI1,"1.14 fold enrichment (6-mer frequency, TF over GST control)"
same,binding signal,ELK1,"1.21 fold enrichment (6-mer frequency, TF over GST control)"
same,binding signal,GABPA,"1.16 fold enrichment (6-mer frequency, TF over GST control)"
same,binding signal,ERG,"1.16 fold enrichment (6-mer frequency, TF over GST control)"
same,binding signal,ELF1,"1.08 fold enrichment (6-mer frequency, TF over GST control)"
same,binding signal,EHF,"1.16 fold enrichment (6-mer frequency, TF over GST control)"
same,binding signal,SPI1,"1.17 fold enrichment (6-mer frequency, TF over GST control)"
same,binding signal,SPIB,"1.16 fold enrichment (6-mer frequency, TF over GST control)"
same,binding signal,ELK3,"1.18 fold enrichment (6-mer frequency, TF over GST control)"
same,binding signal,FEV,"1.03 fold enrichment (6-mer frequency, TF over GST control)"
same,binding signal,ETV5,"1.08 fold enrichment (6-mer frequency, TF over GST control)"
same,binding signal,HSF1,"1.84 fold enrichment (6-mer frequency, TF over GST control)"
same,binding signal,SPIC,"1.1 fold enrichment (6-mer frequency, TF over GST control)"
same,binding signal,ELF4,"1.14 fold enrichment (6-mer frequency, TF over GST control)"
same,binding signal,ELK4,"1.3 fold enrichment (6-mer frequency, TF over GST control)"
same,binding signal,ETV2,"1.09 fold enrichment (6-mer frequency, TF over GST control)"
same,binding signal,ELF3,"1.12 fold enrichment (6-mer frequency, TF over GST control)"
same,binding signal,CRX,"1.01 fold enrichment (6-mer frequency, TF over GST control)"
same,binding signal,ETV1,"1.1 fold enrichment (6-mer frequency, TF over GST control)"
